For 40 compounds, activity change, positive = activation results are on record in PubChem BioAssay (Tox21).

The source made the active and inactive calls. The call rests on the fitted dose curve.
On the % scale 0 is the no-effect control and ±100 the full control effect.

The nature of the assay: qHTS assay to identify small molecule agonists of the estrogen related receptor (ERR) signaling pathway from Tox21 library (AID 1224849). Further: nearly all actives have a fitted effect of over 15% in size. The conditions noted are these: ERR reporter cell line, ONE-Glo luciferase, 18 h; at 92.4 µM (top of the series) unless noted. An excerpt: National Center for Advancing Translational Sciences [NCATS]
NIH Chemical Genomics Center [NCGC]
U.S. Environmental Protection Agency [EPA]
National Institutes of Environmental Health Sciences [NIEHS]
National Toxicology Program [NTP]
Estrogen related receptors (ERRs), the first orphan nuclear receptors discovered, play an important role in the control of cellular energy metabolism. ERRs are required for high-energy production in response to the environmental challenges. ERR-alpha was also identified as an adverse marker for breast cancer progression; ERR-alpha-positive tumors have a poor prognosis. To screen and to identify environmental compounds that perturb the ERR signaling pathways could provide valuable information for potential therapeutic or preventive measures in the treatment of metabolic disease. For identifying ERR agonists, ERR cell line (provided by NTP) has been used to screen Tox21 10K library.
The ERR cells were dispensed at 2,000 cells/5 ul/well in 1536-well white plates using a Multidrop dispenser. After the assay plates were incubated at a 37 C/5% CO2 incubator for 6 hours, 23 nL of compounds dissolved in DMSO, positive and negative controls or DMSO only was transferred to the assay plate by a pin tool. The plates were incubated at 37 C for 18 hours. 4 ul/well of One-Glo reagent was added into the assay plates using a Flying Reagent Dispenser. After 30-minute incubation at room temperature, the luminescence intensity in the plates was measured using a ViewLux plate reader.
With `COc1ccc(C(=O)c2ccc(OC)cc2O)c(O)c1`, the activity change, positive = activation is -2.18% (active).

Take `COc1cc2c(cc1OC)C(C(C(=O)N(CCc1ccc(OC)c(OC)c1OC)CCc1ccc(OC)c(OC)c1OC)c1ccccc1)=NCC2` (stereo not given): the activity change, positive = activation was -49.6% [at 42.5 µM] (inactive). To `CCCCCCOC(=O)NC(=N)c1ccc(NCc2nc3cc(C(=O)N(CCC(=O)OCC)c4ccccn4)ccc3n2C)cc1` belongs -64.4% [at 42.5 µM] (inactive). Turning to `CCCCOC(=O)CCCCCCCC(=O)OCCCC`, the activity change, positive = activation was 2.99% (inactive). To `CCCCCCCCCCCCCCCCCCOS(=O)(=O)O` belongs -38.9% (inactive). Take `CCCCCCCCCCCCCCOS(=O)(=O)O`: the activity change, positive = activation is -17.5% (inactive). In the case of `C[C@@H](c1ncncc1F)C(O)(Cn1cncn1)c1ccc(F)cc1F` (stereo not given in full), the activity change, positive = activation was -0.316% [at 42.5 µM] (inactive). For the compound `Cc1nn(C)c(Oc2ccccc2)c1/C=N/OCc1ccc(C(=O)OC(C)(C)C)cc1`, the activity change, positive = activation is -44.6% (inactive). To `C[C@@H]1C[C@H]2O[C@@]3(O[C@@H]2C(C)(C)O)[C@H](O)[C@@]2(C)[C@@H]4CC[C@H]5C(C)(C)[C@@H](O[C@@H]6OC[C@@H](O)[C@H](O)[C@H]6O)CC[C@@]56C[C@@]46CC[C@]2(C)[C@@H]13` belongs -12.2% [at 42.5 µM] (inactive); to `CCC(C)O` (stereo not given), 0.0918% (inactive); to `CCOC(=O)C(O)c1ccccc1` (stereo not given), 3.78% [at 42.5 µM] (inactive). To `c1ccc(-c2ccccn2)nc1` belongs -20.5% (inactive). The same measure for `C=C1C(=C/C=C2\CCC[C@]3(C)[C@@H]([C@H](C)/C=C/[C@@H](O)C4CC4)CC[C@@H]23)C[C@@H](O)C[C@@H]1O`: -57.7% [at 42.5 µM] (inactive); for `O=S(c1cc(Cl)cc(Cl)c1O)c1cc(Cl)cc(Cl)c1O`: -6.01% [at 42.5 µM] (inactive); for `Nc1ccc([N+](=O)[O-])c(C(F)(F)F)c1`: -17.3% [at 42.5 µM] (inactive).

Turning to `CN(C)C(=O)NC1(c2ccccc2)CCN(CC[C@@]2(c3ccc(F)c(F)c3)CN(C(=O)c3ccccc3)CCO2)CC1`, the activity change, positive = activation is -22.6% (inactive). As to `N=c1ccn2c(n1)O[C@H]1[C@H](O)[C@@H](CO)O[C@H]12`, the activity change, positive = activation was -6.33% (inactive). `CCCCCCCCCCCCCCCCOS(=O)(=O)O`: the activity change, positive = activation was -16% [at 42.5 µM] (inactive). The same measure for `O=C1CCCCCCCCCCCC(=O)OCCO1`: 1.67% (inactive); for `Cc1oc2c(NC(=O)c3c(Cl)cccc3Cl)cccc2c1C(C)(C)O`: -55.8% (inactive); for `CCc1c(C(=O)NN2CCCCC2)nn(-c2ccc(Cl)cc2Cl)c1-c1ccc(Br)cc1`: -62% (inactive). Turning to `C=CC(=O)OCCOc1ccccc1`, the activity change, positive = activation is 46.4% (active). Regarding `CC(C)(O)c1ccc(CNC(=O)c2cccnc2Oc2ccc(F)cc2)cc1`, the activity change, positive = activation was -45% (inactive). To `Nc1cc(C(=O)O)c(O)c(S(=O)(=O)O)c1` belongs 7.51% (inactive). The same measure for `ClCCOCCOCCCl`: 2.88% (inactive); for `CCCOC(C(=O)OC1CCN(C)CC1)(c1ccccc1)c1ccccc1`: -25.8% [at 42.5 µM] (inactive); for `O=C(O)c1ccc(-n2nc(-c3ccccc3O)nc2-c2ccccc2O)cc1`: -48.9% [at 42.5 µM] (inactive). The same measure for `CCCCNc1ccc(C(=O)OCCOCCOCCOCCOCCOCCOCCOCCOCCOC)cc1`: -27.3% [at 42.5 µM] (inactive); for `C=CC(=O)OCCOCCOC(=O)C=C`: -74.8% (active); for `O=C1[C@H]2CCCC[C@H]2C(=O)N1CCCCN1CCN(c2nsc3ccccc23)CC1`: -38.9% [at 42.5 µM] (inactive).

As to `CCCCC(CC)COC(=O)CCCCCCCCC(=O)OCC(CC)CCCC` (stereo not given), the activity change, positive = activation is 1.57% (inactive). The same measure for `CC(=O)[O][Al]`: 0.0434% (inactive); for `Nc1ccc(N)c2c1C(=O)c1ccccc1C2=O`: -37.5% (inactive). Take `CC[N+](C)(CC)CCOC(=O)C(O)(c1ccccc1)C1CCCCC1` (stereo not given): the activity change, positive = activation was -2.02% [at 42.5 µM] (inactive). The same measure for `O=S(=O)(Oc1ccc(Cl)cc1)c1ccccc1`: -14.7% (inactive).

As for `CCCCC/C=C\C/C=C\CCCCCCCC(=O)NC(C)c1ccccc1` (stereo not given), the activity change, positive = activation is -35.5% [at 42.5 µM] (inactive). For the compound `OCc1cc(C(O)CNCCCCCCOCCCCc2ccccc2)ccc1O` (stereo not given), the activity change, positive = activation is -29.9% [at 42.5 µM] (inactive).

For the compound `COc1ccc(C(=O)N2CCN(CC(=O)N3CCOCC3)CC2)cc1`, the activity change, positive = activation is 4.84% [at 42.5 µM] (inactive). With `O=[N+]([O-])c1cccc(S(=O)(=O)O)c1`, the activity change, positive = activation is -46% (inactive). `COCCCN1CCC(NC(=O)c2cc(Cl)c(N)c3c2OCC3)CC1`: the activity change, positive = activation is 5.44% [at 42.5 µM] (inactive).
